Measurements published in PubChem BioAssay.
Results filed as inconclusive are left out. For part of these data: Results with a measured potency or affinity are listed apart. The source made the active and inactive calls.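 How the source made its calls, unless noted: active means compound that reduces growth-factor-driven endothelial tube area in a mixed cell culture, no cutoff stated; inactive means the rest.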

Assays:
[1] = stimulators of insulin release from INS-1E, primary screen, cell-based, 5 mM glucose, NPC library (AID 1117329;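 active means compound raises insulin release from rat beta cells at 5 mM glucose, no numeric limit stated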); conditions: rat INS-1E insulin secretion, at 10 µM, stronger effect = higher value
[2] = growth inhibition of GSK3B-pretreated HCT116 cells – cell-based, CellTiter-Glo, 0.2 to 20 µM (AID 1117336;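 active means compounds lowering colon cancer cell viability after pretreatment blocking the GSK3B kinase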); conditions: HCT116 viability after GSK3B inhibitor, at 20 µM, stronger effect = higher value
[3] = inhibition of endothelial tube formation, primary screen, imaging, VEGF stimulated, CD31 staining, tube area, NPC library (AID 1117340); conditions: VEGF-stimulated ADSC/ECFC co-culture, at 10 µM, stronger effect = higher value
[4] = glucagon-like peptide 1 release enhancers, primary assay, NCI-H716 cell line, NPC library (AID 1117341;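 active means compound raises GLP1 secretion from the human gut endocrine cells, with no numeric limit stated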); conditions: NCI-H716 cells, at 10 µM, stronger effect = higher value
[5] = HCT116 colon cancer cell growth inhibition, primary screen, CellTiter-Glo luminescence, NPC library (AID 1117342;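 active means compounds that lower survival of HCT116 colon cancer cells in the luminescence readout, no numeric limit stated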); conditions: at 20 µM (top of the series)
[6] = CellTiter-Glo luminescent readout of SW480 viability loss, NPC library primary (AID 1117343;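 active means compounds that lower viability of the colon cancer cells in the luminescence readout, with no numeric limit stated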); conditions: CellTiter-Glo luminescence; at 20 µM (top of the series)
[7] = decreased DLD-1 cellular survival, CellTiter-Glo luminescent readout, NPC compound collection, primary HTS (AID 1117346;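 active means compounds that lower survival of DLD-1 colon cancer cells in the luminescence readout, no cutoff given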); conditions: DLD-1 viability, CellTiter-Glo luminescence; at 20 µM (top of the series)
[8] = molecular target: 6-phosphogluconate dehydrogenase, decarboxylating (Homo sapiens) (UniProt P52209); experiment: 6PGD enzyme inhibitors, primary screen, biochemical, human, recombinant enzyme, NADPH absorbance (AID 1159550;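 active means at least 20% inhibition of 6-phosphogluconate dehydrogenase activity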); conditions: recombinant 6PGD, NADPH absorbance 341 nm; at 10 µM; stronger effect = higher value
[9] = growth inhibition of DIPG glioma cells, dose response, cell-based, JHH-DIPG-1, MIPE4.0, CellTiter-Glo, qHTS (AID 1347062; cut-off not given, nearly all actives have AC50 up to about 27 µM); conditions: JHH-DIPG-1 viability, CellTiter-Glo ATP luminescence
[10] = growth inhibition of DIPG glioma cells, dose response, cell-based, SU-DIPG-XVII, MIPE5.0, CellTiter-Glo, qHTS (AID 1347060; cut-off not given, nearly all actives have AC50 up to about 26 µM); conditions: SU-DIPG-XVII viability, CellTiter-Glo ATP luminescence
[11] = growth inhibition of DIPG glioma cells, dose response, cell-based, SU-DIPG-XIII, MIPE4.0, CellTiter-Glo, qHTS (AID 1347061; cut-off not given, nearly all actives have AC50 up to about 37 µM;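 further: cells exposed to compound for 48 hours before readout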); conditions: SU-DIPG-XIII viability, CellTiter-Glo ATP luminescence
[12] = growth inhibition of DIPG glioma cells, dose response, cell-based, SU-DIPG-IV, MIPE4.0, CellTiter-Glo, qHTS (AID 1347063; cut-off not given, nearly all actives have AC50 up to about 30 µM;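 further: compound exposure lasted 48 hours before the viability readout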); conditions: SU-DIPG-IV viability, CellTiter-Glo ATP luminescence
[13] = growth inhibition of DIPG glioma cells, dose response, cell-based, SU-DIPG-XIII, MIPE5.0, CellTiter-Glo, qHTS (AID 1347064; cut-off not given, nearly all actives have AC50 up to about 23 µM;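 on AC50: cells exposed to compound for 48 hours before the viability read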); conditions: SU-DIPG-XIII viability, CellTiter-Glo ATP luminescence
[14] = modulation of C. elegans fzo-1 (AID 1259413; call rule not given here;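 further: fzo-1 mutant C. elegans worms in liquid wells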); conditions: C. elegans fzo-1 modulator screen, mean read-out; stronger effect = higher value
[15] = differential killing of epithelial or mesenchymal cells, primary screen, imaging, PC-3E GFP, TEM4-18 mCherry, co-culture (AID 1345086;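 active means compounds killing one labelled cell type while sparing the other, by normalised counts and ratio limits, not self-fluorescent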;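 further: cells exposed to compound for 72 h before imaging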;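 on red/green cell ratio (normalised): normalised mesenchymal count divided by normalised epithelial count so high means epithelial killing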); conditions: imaging cell counts, at 1 µM
[16] = molecular target: Calcium-dependent protein kinase 1 (Plasmodium falciparum (isolate 3D7)) (UniProt P62344); experiment: PfCDPK1 kinase inhibitors, biochemical, TCAMS library (AID 1159585; cut-off not given, nearly all actives have IC50 up to about 0.98 µM;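 further: inhibitors leave more ATP so luminescence rises with inhibition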); conditions: recombinant PfCDPK1, Kinase-Glo ATP depletion luminescence
[17] = molecular target: Plasmodium falciparum protein kinase 6 (PK6, PF3D7_1337100) (UniProt Q8IDW1); experiment: PfPK6 kinase inhibitors, biochemical, TCAMS library (AID 1159586; call rule not given here); conditions: recombinant PfPK6, Kinase-Glo ATP depletion luminescence
[18] = molecular target: Protein kinase 7 (PK7), Plasmodium falciparum 3D7 (PF3D7_0213400) (UniProt Q7YTF7); experiment: inhibition of Plasmodium PK7 catalytic activity – biochemical, TCAMS antimalarial set, Kinase-Glo luminescence (AID 1159587; call rule not given here); conditions: recombinant PfPK7, Kinase-Glo ATP depletion luminescence
[19] = molecular target: Calcium-dependent protein kinase 4 (Plasmodium falciparum (isolate 3D7)) (UniProt Q8IBS5); experiment: PfCDPK4 kinase inhibitors, biochemical, TCAMS library (AID 1159588; cut-off not given, nearly all actives have IC50 up to about 0.91 µM); conditions: recombinant PfCDPK4, Kinase-Glo ATP depletion luminescence
[20] = test system: Aerobactin synthetase IucA (Klebsiella pneumoniae); experiment: IucA aerobactin synthetase inhibitors, biochemical, Tocris library, absorbance (AID 1345561; call rule not given here;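 further: 100% = enzyme without compound and 0% = no enzyme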); conditions: purified IucA enzyme assay, absorbance (OD) read-out; stronger effect = lower value;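 tested at 8 µM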

Chain of Calcium-dependent protein kinase 4 (Plasmodium falciparum (isolate 3D7)) (Q8IBS5 whole entry, looked up): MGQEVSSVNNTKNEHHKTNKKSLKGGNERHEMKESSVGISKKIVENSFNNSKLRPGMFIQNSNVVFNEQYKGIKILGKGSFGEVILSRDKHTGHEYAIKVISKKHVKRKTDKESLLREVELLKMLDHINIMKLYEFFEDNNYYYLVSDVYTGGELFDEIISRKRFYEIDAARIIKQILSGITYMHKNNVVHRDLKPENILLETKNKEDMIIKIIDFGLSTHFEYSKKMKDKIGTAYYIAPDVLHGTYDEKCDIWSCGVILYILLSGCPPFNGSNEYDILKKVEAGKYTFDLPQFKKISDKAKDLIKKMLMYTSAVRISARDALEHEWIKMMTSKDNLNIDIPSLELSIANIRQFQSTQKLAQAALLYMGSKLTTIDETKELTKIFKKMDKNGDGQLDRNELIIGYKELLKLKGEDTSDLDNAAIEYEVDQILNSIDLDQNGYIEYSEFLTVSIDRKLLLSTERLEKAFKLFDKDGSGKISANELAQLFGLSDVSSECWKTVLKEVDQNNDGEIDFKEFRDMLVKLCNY
Chain of Calcium-dependent protein kinase 1 (Plasmodium falciparum (isolate 3D7)) (P62344 whole entry, looked up): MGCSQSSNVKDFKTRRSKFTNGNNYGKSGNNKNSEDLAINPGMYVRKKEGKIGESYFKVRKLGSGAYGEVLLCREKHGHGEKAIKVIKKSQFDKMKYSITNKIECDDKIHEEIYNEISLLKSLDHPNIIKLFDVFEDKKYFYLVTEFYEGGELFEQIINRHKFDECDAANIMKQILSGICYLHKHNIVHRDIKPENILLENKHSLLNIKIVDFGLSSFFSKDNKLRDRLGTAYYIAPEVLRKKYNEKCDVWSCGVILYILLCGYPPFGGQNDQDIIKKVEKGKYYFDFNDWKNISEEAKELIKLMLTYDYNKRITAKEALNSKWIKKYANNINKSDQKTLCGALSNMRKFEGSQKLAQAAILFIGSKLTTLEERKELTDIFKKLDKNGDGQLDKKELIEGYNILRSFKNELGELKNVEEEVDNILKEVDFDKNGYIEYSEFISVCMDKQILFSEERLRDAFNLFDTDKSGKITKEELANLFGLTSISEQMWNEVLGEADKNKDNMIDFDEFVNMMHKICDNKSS
Chain of 6-phosphogluconate dehydrogenase, decarboxylating (Homo sapiens) (P52209 whole entry, looked up): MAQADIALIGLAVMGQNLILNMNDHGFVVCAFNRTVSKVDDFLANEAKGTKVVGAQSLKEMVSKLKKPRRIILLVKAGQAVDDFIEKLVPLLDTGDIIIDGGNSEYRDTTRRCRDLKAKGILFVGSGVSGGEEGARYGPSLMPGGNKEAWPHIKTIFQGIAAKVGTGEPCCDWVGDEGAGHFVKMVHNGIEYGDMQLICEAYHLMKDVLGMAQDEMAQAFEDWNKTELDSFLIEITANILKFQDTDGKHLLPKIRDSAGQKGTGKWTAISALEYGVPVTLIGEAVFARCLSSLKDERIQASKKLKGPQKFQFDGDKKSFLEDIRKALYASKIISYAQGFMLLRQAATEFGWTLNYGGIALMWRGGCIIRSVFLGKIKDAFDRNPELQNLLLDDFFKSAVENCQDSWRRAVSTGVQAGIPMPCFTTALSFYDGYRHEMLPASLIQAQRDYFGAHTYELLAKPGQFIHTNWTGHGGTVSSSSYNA
Chain of Plasmodium falciparum protein kinase 6 (PK6, PF3D7_1337100) (Q8IDW1 1-305): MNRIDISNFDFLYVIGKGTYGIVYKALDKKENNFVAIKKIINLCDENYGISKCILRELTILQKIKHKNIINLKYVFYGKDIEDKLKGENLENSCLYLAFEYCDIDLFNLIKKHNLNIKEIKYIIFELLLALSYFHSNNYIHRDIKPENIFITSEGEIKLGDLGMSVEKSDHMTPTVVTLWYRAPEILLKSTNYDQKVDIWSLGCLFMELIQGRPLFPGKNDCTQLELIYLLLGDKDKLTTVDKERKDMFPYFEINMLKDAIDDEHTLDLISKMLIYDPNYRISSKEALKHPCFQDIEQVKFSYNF
Chain of Protein kinase 7 (PK7), Plasmodium falciparum 3D7 (PF3D7_0213400) (Q7YTF7 1-343): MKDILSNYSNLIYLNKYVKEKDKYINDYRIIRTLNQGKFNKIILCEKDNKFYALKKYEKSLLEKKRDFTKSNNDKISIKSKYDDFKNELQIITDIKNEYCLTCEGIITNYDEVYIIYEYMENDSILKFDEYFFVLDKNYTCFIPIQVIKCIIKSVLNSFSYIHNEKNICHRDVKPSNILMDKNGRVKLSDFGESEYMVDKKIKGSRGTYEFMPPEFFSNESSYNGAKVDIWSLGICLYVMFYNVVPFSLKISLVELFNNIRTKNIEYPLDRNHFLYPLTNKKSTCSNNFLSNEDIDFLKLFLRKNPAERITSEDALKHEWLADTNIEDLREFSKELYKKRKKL

CC1=C(C(=O)O)N2C(=O)[C@@H](NC(=O)[C@H](N)C3=CCC=CC3)[C@H]2SC1
inactive: insulin secretion stimulation [1] 0.35% | viability decrease [2] 47.6% | tube area decrease [3] 0.9% | GLP1 secretion stimulation [4] 1.6% | inhibition of viability [5] 44% | viability decrease (inhibition) [6] 34.9% | viability decrease (inhibition) [7] 16.5% | inhibition [8] 12.9% | outcome [9]

Nc1ccc(S(N)(=O)=O)cc1
inactive: insulin secretion stimulation [1] -1.2% | viability decrease [2] 3.9% | tube area decrease [3] -8.1% | GLP1 secretion stimulation [4] 2.3% | inhibition of viability [5] -0.4% | viability decrease (inhibition) [6] 6.8% | viability decrease (inhibition) [7] 25.1% | inhibition [8] 7.71% | outcome [10] | outcome [11] | outcome [9] | outcome [12] | outcome [13]

NCC1CCC(C(=O)Oc2ccc(CCC(=O)O)cc2)CC1 (stereo unspecified)
inactive: viability decrease [2] 1.9% | tube area decrease [3] 4.4% | GLP1 secretion stimulation [4] 1.4% | inhibition of viability [5] -7.95% | viability decrease (inhibition) [6] 17.7% | viability decrease (inhibition) [7] 3.17% | mean signal [14] 243
active: insulin secretion stimulation [1] -2.1%

Cc1cc(C(C)(C)C)cc(C)c1CC1=NCCN1
inactive: insulin secretion stimulation [1] 0.2% | viability decrease [2] -61.3% | tube area decrease [3] 5.9% | GLP1 secretion stimulation [4] 4.3% | inhibition of viability [5] 18.3% | viability decrease (inhibition) [6] 2.6% | viability decrease (inhibition) [7] 14.6% | inhibition [8] -1.59% | red/green cell ratio (normalised) ([15]; actives lie on both sides, counts scaled to control wells, 1 = unselective) 1.16 | outcome [13]
1.07: normalised cell number ([15]; measured here: epithelial PC-3E GFP cell survival)
1.24: normalised cell number ([15]; measured here: mesenchymal TEM4-18 mCherry cell survival)

CCCN1CCCC[C@H]1C(=O)Nc1c(C)cccc1C
active: insulin secretion stimulation [1] 31%
inactive: viability decrease [2] -8% | tube area decrease [3] -2.1% | GLP1 secretion stimulation [4] 3.3% | inhibition of viability [5] 3.1% | viability decrease (inhibition) [6] -17% | viability decrease (inhibition) [7] 6.9% | mean signal [14] 274

C[N+]1(C)[C@@H]2CC(OC(=O)[C@H](CO)c3ccccc3)C[C@H]1[C@@H]1O[C@@H]12 (stereo partly specified)
inactive: insulin secretion stimulation [1] 0.2% | viability decrease [2] -19.7% | tube area decrease [3] 5.6% | GLP1 secretion stimulation [4] -2.3% | inhibition of viability [5] 2% | viability decrease (inhibition) [6] -6.3% | viability decrease (inhibition) [7] -6.1% | inhibition [8] 0.481% | outcome [10] | outcome [11] | outcome [9] | outcome [12] | outcome [13]

COc1cc2c(cc1OC)-c1cc(=Nc3c(C)cc(C)cc3C)n(C)c(=O)n1CC2
inactive: insulin secretion stimulation [1] 1.3% | tube area decrease [3] -11.8% | GLP1 secretion stimulation [4] 12.7% | outcome [16] | outcome [17] | outcome [18] | outcome [19] | remaining activity [20] 110%
active: viability decrease [2] 91.5% | inhibition of viability [5] 71.2% | viability decrease (inhibition) [6] 120% | viability decrease (inhibition) [7] 66.5%

COc1cc(/C=C/C(=O)CC(=O)/C=C/c2ccc(O)c(OC)c2)ccc1O
active: AC50 [12] 30.3 µM | AC50 [13] 16.6 µM
inactive: insulin secretion stimulation [1] 1.35% | viability decrease [2] 26.1% | tube area decrease [3] -1.2% | GLP1 secretion stimulation [4] -0.1% | inhibition of viability [5] 11.9% | viability decrease (inhibition) [6] -4.1% | viability decrease (inhibition) [7] -7.3% | inhibition [8] 8.75%

O=C(Nc1cccc(C2=NCCN2)c1)Nc1cccc(C2=NCCN2)c1
active: viability decrease [2] 72.2% | inhibition of viability [5] 70.7% | viability decrease (inhibition) [6] 52.2% | viability decrease (inhibition) [7] 60.8%
inactive: insulin secretion stimulation [1] 0.05% | tube area decrease [3] -57.4% | GLP1 secretion stimulation [4] -1% | outcome [16] | outcome [17] | outcome [18] | outcome [19]

CCN(CC)Cc1cc(Nc2ccnc3cc(Cl)ccc23)ccc1O
inactive: insulin secretion stimulation [1] 9.6% | tube area decrease [3] 39.9% | GLP1 secretion stimulation [4] -1.3% | viability decrease (inhibition) [7] 44.8% | outcome [16] | outcome [17] | outcome [18] | outcome [19]
active: viability decrease [2] 82% | inhibition of viability [5] 83.2% | viability decrease (inhibition) [6] 87.3%

C[C@H](NC(CCc1ccccc1)C(=O)O)C(=O)N1CCC[C@H]1C(=O)O (stereo partly specified)
inactive: insulin secretion stimulation [1] 0.1% | viability decrease [2] -6.3% | tube area decrease [3] -8% | GLP1 secretion stimulation [4] 1.4% | inhibition of viability [5] 2.7% | viability decrease (inhibition) [6] -8.4% | viability decrease (inhibition) [7] -2.7% | mean signal [14] 226

CCCCCCCC/C=C\CCCCCCCC(=O)NCc1ccc(O)c(OC)c1
active: inhibition of viability [5] 65.7% | viability decrease (inhibition) [7] 53.1%
inactive: insulin secretion stimulation [1] 3.15% | viability decrease [2] 26.6% | tube area decrease [3] 17.4% | GLP1 secretion stimulation [4] 6.2% | viability decrease (inhibition) [6] 47.5% | outcome [16] | outcome [17] | outcome [18] | outcome [19] | remaining activity [20] 100%

C[C@]12CC[C@@H]3c4ccc(O)cc4CC[C@H]3[C@@H]1C[C@@H](O)[C@@H]2O
inactive: insulin secretion stimulation [1] 2% | viability decrease [2] 11.1% | tube area decrease [3] -3.9% | GLP1 secretion stimulation [4] 12.5% | inhibition of viability [5] 4.67% | viability decrease (inhibition) [6] 25.1% | viability decrease (inhibition) [7] -13.7% | inhibition [8] -14.5% | outcome [13]

C[C@H]1O[C@@H](n2cc(F)c(=O)[nH]c2=O)[C@H](O)[C@@H]1O
active: inhibition of viability [5] 59.6%
inactive: insulin secretion stimulation [1] -1.2% | viability decrease [2] 29.5% | tube area decrease [3] 22.2% | GLP1 secretion stimulation [4] -2.6% | viability decrease (inhibition) [6] 20.6% | viability decrease (inhibition) [7] 8.35% | inhibition [8] -6.33% | outcome [9]

NC(=O)c1ncn([C@@H]2O[C@H](CO)[C@@H](O)[C@H]2O)c1O
inactive: insulin secretion stimulation [1] -2.6% | viability decrease [2] -1.75% | tube area decrease [3] 3.8% | GLP1 secretion stimulation [4] 2.6% | inhibition of viability [5] -13.1% | viability decrease (inhibition) [6] 2.7% | viability decrease (inhibition) [7] 4.7% | inhibition [8] 1.32% | outcome [10] | outcome [11] | outcome [13]
